Source: PubChem BioAssay
Active and inactive are the calls of the source. Unless noted, how the calls were made is not given here.

Key:
[1] = anti-His antibody binders, primary screen, artefact control for SMM control protein annotation, biochemical, small-molecule microarray, 635 nm fluorescence (AID 1128); conditions: anti-His Alexa647 antibody binding, higher = more signal;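 further: score merges feature fluorescence with signal-to-noise for each printed compound spot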
[2] = tested on: Human papillomavirus type 1a E7 protein (residues 1-88); assay: HPV1a E7 small-molecule binders, primary screen, biochemical, small-molecule microarray, residues 1-88, 635 nm (AID 1129); conditions: small-molecule microarray binding, fluorescence 635 nm; higher = more signal
[3] = target: Focal adhesion kinase 1 (Homo sapiens) (UniProt Q05397); assay: small-molecule microarray binders of FAK, primary screen, biochemical, 635/667 nm fluorescence, BSA, DTT (AID 1130); conditions: PTK2 binding, 635 nm fluorescence, higher = more signal;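 further: composite of spot emission at 667 nm and signal to noise over triplicate slides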
[4] = tested on: Fibrinogen (Alexa647-labelled); assay: fibrinogen binders on compound microarrays, profiling panel, artefact control for SMM control-protein annotation, biochemical, small-molecule microarray, 635/667 nm fluorescence (AID 1131); conditions: fibrinogen-A647 binding fluorescence, higher = more signal;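 further: z-score merges 667 nm fluorescence with per-spot signal-to-noise over triplicate slides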
[5] = target: Follistatin (Homo sapiens) (UniProt P19883); assay: follistatin binders on small-molecule microarrays, primary screen, biochemical, small-molecule microarray, 635/667 nm fluorescence (AID 1132); conditions: FST binding, 635 nm fluorescence, higher = more signal
[6] = target: Fibroblast growth factor 2 (Homo sapiens) (UniProt P09038); assay: FGF2 binders on small-molecule microarrays, primary screen, biochemical, small-molecule microarray, 635/667 nm fluorescence (AID 1133); conditions: small-molecule microarray binding, FGF2, fluorescence 635/667; higher = more signal
[7] = mitochondrial membrane potential change in A549 cells, profiling panel, cell-based, JC-1 fluorescence, basal, 24 h, 100 nL (AID 1138); conditions: higher = more signal;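 further: A549 lung adenocarcinoma cells under basal conditions with no added stimulus; test concentration not given here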
[8] = tested on: Lefty1; assay: Lefty1 binders on small-molecule microarrays, primary screen, biochemical, small-molecule microarray, 635/667 nm fluorescence (AID 1139); conditions: small-molecule microarray binding, fluorescence 635/667; higher = more signal
[9] = tested on: wheat germ agglutinin (Triticum aestivum), Alexa647-labelled; assay: wheat germ agglutinin binders on compound microarrays, profiling panel, artefact control for SMM control-protein annotation, biochemical, small-molecule microarray, 635/667 nm fluorescence (AID 1140); conditions: WGA-A647 binding, 635 nm fluorescence, higher = more signal;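 further: score merges 667 nm feature emission with signal to noise over triplicate slides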
[10] = target: Luciferin 4-monooxygenase (Photinus pyralis) (UniProt P08659); assay: firefly luciferase enzyme inhibitors, primary screen, biochemical, luminescence, purified enzyme, 2006 set (AID 1141); conditions: SteadyGlo luminescence, 30 min, higher = more signal, called active from +8 up or from −8 down;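 further: cell-free assay with purified firefly luciferase at 100 ng per well in PBS; test concentration not given here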
[11] = tested on: Wnt5a (protein binding on small-molecule microarray); assay: Wnt5a binders on small-molecule microarray, primary screen, biophysical, 635/667 nm fluorescence (AID 1142); conditions: 635 nm fluorescence, higher = more signal;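 further: fluorescence read at 667 nm with signal to noise per printed feature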
[12] = cell viability in Huh7 cells, primary screen, cytotoxicity control for HCV replication inhibitor project, CellTiter-Glo luminescence, basal, 48 h (AID 1143); conditions: Huh7 HCV replicon, higher = more signal, called active from +8 up or from −8 down;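 further: Huh7 hepatoma cells carrying a hepatitis C replication reporter with no stimulus; test concentration not given here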
[13] = P. aeruginosa biofilm formation inhibitors, primary screen, PAO1 strain, BacTiter-Glo luminescence, LB-PBS (AID 1144); conditions: 12 h, higher = more signal
[14] = CREB reporter modulators without forskolin, primary screen, cell-based, PC12, CRE-LacZ reporter, unstimulated (AID 1145); conditions: no forskolin, luminescence, 4.5 h, higher = more signal, called active from +8 up or from −8 down
[15] = CREB reporter modulators under forskolin, primary screen, cell-based, PC12, CRE-LacZ reporter, forskolin-stimulated (AID 1146); conditions: luminescence, 4.5 h, higher = more signal, called active from +8 up or from −8 down;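 further: PC12 cells with 6xCRE LacZ reporter stimulated by forskolin 10 µM; beta-galactosidase reporter signal reflecting CREB driven transcription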
[16] = target: Streptavidin (Streptomyces avidinii) (UniProt P22629); assay: streptavidin binders on small-molecule microarray, primary screen, artefact control for SMM compound annotation, biophysical, 635/667 nm fluorescence (AID 1147); conditions: streptavidin binding, higher = more signal;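 further: signal reflects streptavidin binding to arrayed compounds as a control protein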
[17] = small-molecule binders of probe aInhba, primary screen, biochemical, small-molecule microarray, 635/667 nm fluorescence (AID 1148); conditions: higher = more signal;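 further: score merges 667nm spot fluorescence with signal-to-noise for antibody binding to printed compounds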
[18] = target: Torsin-1A (Homo sapiens) (UniProt O14656); assay: torsin A binders from cell lysate, primary screen, small-molecule microarray, wild-type, 635/667 nm (AID 1149); conditions: COS7 hTOR1A-WT lysate, 635 nm fluorescence, higher = more signal
[19] = target: Torsin-1A (Homo sapiens) (UniProt O14656); assay: small-molecule binders of mutant TOR1A in lysate, primary screen, cell lysate, small-molecule microarray, COS7 lysate, 635/667 nm fluorescence (AID 1150); conditions: COS7 hTOR1A mutant lysate, 635 nm fluorescence, higher = more signal;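 further: score pools 667 nm emission and signal to noise measuring lysate protein binding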
[20] = tested on: Sonic hedgehog protein (Shh); assay: small-molecule binders of Shh protein, primary screen, biochemical, small-molecule microarray, 635/667 nm fluorescence (AID 1151); conditions: small-molecule microarray binding, 635 nm fluorescence; higher = more signal;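 further: Shh protein binding to compounds spotted on small-molecule microarray slides; score combines spot fluorescence intensity with signal-to-noise across triplicate slides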

Chain of Streptavidin (Streptomyces avidinii) (P22629 whole entry, looked up): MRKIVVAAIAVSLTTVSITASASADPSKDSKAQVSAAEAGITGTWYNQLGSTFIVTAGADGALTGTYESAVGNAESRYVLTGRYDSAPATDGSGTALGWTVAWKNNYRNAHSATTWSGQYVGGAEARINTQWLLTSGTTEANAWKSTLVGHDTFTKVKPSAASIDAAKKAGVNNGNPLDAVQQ
Chain of Luciferin 4-monooxygenase (Photinus pyralis) (P08659 whole entry, looked up): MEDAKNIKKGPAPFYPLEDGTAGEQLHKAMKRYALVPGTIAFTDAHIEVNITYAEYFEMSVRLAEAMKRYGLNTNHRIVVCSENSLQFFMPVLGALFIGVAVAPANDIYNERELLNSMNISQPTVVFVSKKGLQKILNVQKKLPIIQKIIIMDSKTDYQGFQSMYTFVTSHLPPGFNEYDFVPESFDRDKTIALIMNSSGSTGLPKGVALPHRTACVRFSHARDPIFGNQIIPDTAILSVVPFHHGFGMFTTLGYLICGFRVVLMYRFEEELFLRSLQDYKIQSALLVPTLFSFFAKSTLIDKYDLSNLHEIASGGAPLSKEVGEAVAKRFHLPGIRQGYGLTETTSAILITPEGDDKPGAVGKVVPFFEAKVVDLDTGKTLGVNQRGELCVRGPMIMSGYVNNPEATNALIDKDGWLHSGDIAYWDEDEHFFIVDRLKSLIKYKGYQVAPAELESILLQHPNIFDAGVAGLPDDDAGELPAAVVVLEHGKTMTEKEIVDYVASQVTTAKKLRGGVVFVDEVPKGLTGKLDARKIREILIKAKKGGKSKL
Chain of Focal adhesion kinase 1 (Homo sapiens) (Q05397 whole entry, looked up): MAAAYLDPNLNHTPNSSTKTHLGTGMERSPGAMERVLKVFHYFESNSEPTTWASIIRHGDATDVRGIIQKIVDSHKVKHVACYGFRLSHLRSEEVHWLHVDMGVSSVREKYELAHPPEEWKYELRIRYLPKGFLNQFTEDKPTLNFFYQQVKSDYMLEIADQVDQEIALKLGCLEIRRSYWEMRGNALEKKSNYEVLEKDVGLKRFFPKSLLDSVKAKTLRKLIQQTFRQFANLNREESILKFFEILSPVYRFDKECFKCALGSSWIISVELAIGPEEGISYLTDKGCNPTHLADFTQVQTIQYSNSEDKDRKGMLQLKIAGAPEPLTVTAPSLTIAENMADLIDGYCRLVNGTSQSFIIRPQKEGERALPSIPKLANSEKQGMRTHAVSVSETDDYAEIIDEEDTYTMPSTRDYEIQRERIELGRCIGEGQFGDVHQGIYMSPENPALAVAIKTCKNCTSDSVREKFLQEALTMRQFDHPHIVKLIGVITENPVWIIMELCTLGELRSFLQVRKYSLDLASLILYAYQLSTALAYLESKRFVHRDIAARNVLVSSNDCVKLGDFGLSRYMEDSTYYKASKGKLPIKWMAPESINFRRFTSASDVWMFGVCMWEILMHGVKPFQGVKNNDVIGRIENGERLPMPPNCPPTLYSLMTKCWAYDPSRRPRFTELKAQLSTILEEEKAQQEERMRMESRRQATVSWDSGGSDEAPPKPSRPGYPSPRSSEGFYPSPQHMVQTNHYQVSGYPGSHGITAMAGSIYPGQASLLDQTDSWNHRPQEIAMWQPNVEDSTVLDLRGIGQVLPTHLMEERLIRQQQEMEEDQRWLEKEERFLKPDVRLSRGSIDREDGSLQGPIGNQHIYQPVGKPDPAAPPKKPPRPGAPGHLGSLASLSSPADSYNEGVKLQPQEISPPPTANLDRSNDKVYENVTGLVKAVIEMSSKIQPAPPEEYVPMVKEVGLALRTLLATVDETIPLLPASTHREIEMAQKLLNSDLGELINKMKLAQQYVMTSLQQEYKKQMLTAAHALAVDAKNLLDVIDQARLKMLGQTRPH
Chain of Follistatin (Homo sapiens) (P19883 whole entry, looked up): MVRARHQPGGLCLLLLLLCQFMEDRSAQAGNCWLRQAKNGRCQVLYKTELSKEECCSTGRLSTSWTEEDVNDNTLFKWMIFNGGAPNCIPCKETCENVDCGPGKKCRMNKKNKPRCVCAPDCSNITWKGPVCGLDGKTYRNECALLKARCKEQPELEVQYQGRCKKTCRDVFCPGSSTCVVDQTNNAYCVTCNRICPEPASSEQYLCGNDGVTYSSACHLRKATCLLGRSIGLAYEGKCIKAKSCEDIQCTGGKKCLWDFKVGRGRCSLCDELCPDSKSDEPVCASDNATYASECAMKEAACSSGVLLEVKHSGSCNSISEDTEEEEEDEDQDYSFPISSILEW
Chain of Fibroblast growth factor 2 (Homo sapiens) (P09038 whole entry, looked up): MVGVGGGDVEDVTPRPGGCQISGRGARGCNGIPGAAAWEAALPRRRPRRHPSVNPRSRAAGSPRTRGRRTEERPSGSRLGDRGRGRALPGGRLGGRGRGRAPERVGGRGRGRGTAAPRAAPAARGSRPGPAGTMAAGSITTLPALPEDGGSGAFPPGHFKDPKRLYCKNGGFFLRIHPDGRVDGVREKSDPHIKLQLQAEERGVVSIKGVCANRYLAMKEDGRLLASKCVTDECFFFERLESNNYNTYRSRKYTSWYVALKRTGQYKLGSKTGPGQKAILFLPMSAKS
Chain of Torsin-1A (Homo sapiens) (O14656 whole entry, looked up): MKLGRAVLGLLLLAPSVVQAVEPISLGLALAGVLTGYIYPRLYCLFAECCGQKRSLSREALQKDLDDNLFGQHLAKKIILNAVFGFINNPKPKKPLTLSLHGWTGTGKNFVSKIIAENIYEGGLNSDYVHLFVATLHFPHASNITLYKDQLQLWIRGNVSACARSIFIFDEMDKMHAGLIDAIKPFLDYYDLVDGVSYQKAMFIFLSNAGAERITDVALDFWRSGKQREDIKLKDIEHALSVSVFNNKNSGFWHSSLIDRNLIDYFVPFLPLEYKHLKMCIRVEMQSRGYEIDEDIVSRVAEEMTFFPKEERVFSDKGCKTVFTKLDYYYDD

SMILES	composite z-score [1]	composite z-score [2]	composite z-score [3]	composite z-score [4]	composite z-score [5]	composite z-score [6]	z-score [7]	composite z-score [8]	composite z-score [9]	z-score [10]	composite z-score [11]	z-score [12]	z-score [13]	z-score [14]	z-score [15]	composite z-score [16]	composite z-score [17]	composite z-score [18]	composite z-score [19]	composite z-score [20]
O=C(c1ccccc1)N1C(=O)[C@]2(Cc3ccccc31)N=C(c1ccc(OCCCO)cc1)O[C@@H]2c1ccccc1	1.87	1.23	0.677	0.965	1.24	0.944	-2.12	0.764	0.305	-1.33 (inactive)	1.09	-5.16 (inactive)	-0.378 (inactive)	2.67 (inactive)	2.1 (inactive)	0.431	-0.0361	0.357	0.562	2.09
Cc1ccc(N2C(=O)c3ccccc3[C@@H](C(=O)NCCCN(C)C)[C@@H]2c2ccc(CO)cc2)nc1	2.06	0.232	-0.736	0.442	0.115	-0.189	-0.0107	-0.978	-0.0618	0.775 (inactive)	-0.198	0.492 (inactive)	0.252 (inactive)	0.208 (inactive)	-1.35 (inactive)	0.0893	-0.477	0.276	0.011	0.0381
CCOC(=O)C1=CC[C@@H](c2ccccc2)N(S(=O)(=O)c2ccc(C)cc2)[C@H]1c1ccccc1	0.271	1.17	0.428	0.915	-0.0842	-0.486	2.45	-0.381	0.991	1.16 (inactive)	0.144	-3.01 (inactive)	1.29 (inactive)	-0.0228 (inactive)	1.31 (inactive)	1.46	0.115	0.345	0.626	-0.627
COCCCNC(=O)[C@@]1(Sc2ccc(C)cc2)CC(=O)N(C2Cc3ccccc3C2)[C@@H]1c1ccc(CO)cc1	0.72	0.336	-0.296	-0.841	-1.22	-1.35	-0.318	-1.1	-1.47	0.925 (inactive)	-0.228	-4.69 (inactive)	-1.03 (inactive)	0.685 (inactive)	1.95 (inactive)	-1.17	-0.327	-1.86	-1.35	-1.45
COCCOC(=O)N1C(=O)[C@@]2(c3cc(C#CC4=CCCCC4)ccc31)[C@H](C(=O)Nc1nc3ccccc3s1)[C@H]1C(=O)O[C@H](c3ccccc3)[C@H](c3ccccc3)N1[C@@H]2c1ccc(O)cc1	0.174	1.21	1.38	0.362	1.39	1.7	-2.1	0.869	0.529	-1.5 (inactive)	0.381	-0.67 (inactive)	0.288 (inactive)	0.532 (inactive)	0.817 (inactive)	1.25	-0.0178	1.15	0.358	2.06
CC(C)C(CO)N1C(=O)[C@@H]2C3C(=O)OCCC/C=C\[C@H]3OC23C=CCN(Cn2nnc4ccccc42)C(=O)[C@@H]13 (stereo not given in full)	2.67	-0.233	-0.0444	-1.18	-0.0048	-1.08	-0.477	-0.0488	-0.422	-0.0817 (inactive)	-0.665	-0.252 (inactive)	0.0208 (inactive)	-1.44 (inactive)	-0.0111 (inactive)	-1.23	-0.128	-1.7	-1.07	0.0683
CCCCCCc1nc(Cc2cc(OC)c(OC)c(OC)c2)cc2c1[Si](C(C)C)(C(C)C)OC2	-0.215	-0.517	-0.191	-0.0217	0.422	0.521	0.185	0.566	-0.0555	0.809 (inactive)	0.03	-5.33 (inactive)	-0.012 (inactive)	0.498 (inactive)	-0.419 (inactive)	0.0761	0.0973	0.108	-0.282	0.724
O=c1cccc(-c2ccc([N+](=O)[O-])cc2)o1	0.504	0.963	0.21	-0.301	1.28	1.05	-0.233	1.4	0.301	1.68 (inactive)	0.105	-1.88 (inactive)	-0.982 (inactive)	-0.882 (inactive)	0.61 (inactive)	0.315	0.165	-0.0842	0.376	2.19
[N-]=[N+]=Nc1ccccc1[C@@H]1OC(c2ccc(OCCCO)cc2)=N[C@]1(Cc1ccccc1)C(=O)O	1.87	1.21	0.854	0.803	1.31	0.32	0.506	-0.028	1.09	-9.46 (active)	0.343	-0.626 (inactive)	0.693 (inactive)	1.05 (inactive)	-1.43 (inactive)	0.723	0.207	0.0692	0.285	-0.0767
COc1ccc([Si](C)(C)[C@H]2[C@H](CC(=O)N(CCO)Cc3ccccc3)O[C@@]3(C(=O)N(C)c4c(Br)cc(C)cc43)[C@@H]2C)cc1	1.19	1.03	-0.0842	-0.009	1.51	1.84	-0.774	1.57	0.61	-0.342 (inactive)	0.306	-5.69 (inactive)	-1.43 (inactive)	9.7 (active)	-2.49 (inactive)	0.527	-0.128	2.12	1.98	1.72
[N-]=[N+]=Nc1ccccc1C[C@]1(C(=O)N2CCOCC2)COC(c2ccc(OCCCO)cc2)=N1	0.964	1.24	0.144	1.04	0.39	-0.313	0.9	-0.0478	0.606	-5.96 (inactive)	0.375	-4.38 (inactive)	-0.33 (inactive)	0.344 (inactive)	-0.687 (inactive)	1.42	0.191	0.442	0.507	-1.01
